Source: PubChem BioAssay (NCI)
The panel holds about 83,000 compounds, 20% with a hit somewhere; the sample as a whole holds those more often.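 Single-dose data. Exposure time 48 hours. Values below 10 considered active.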 The source made the active and inactive calls.

What follows are compounds tested on COLO 205 colon (assay: NCI-60 one-dose screen, 48 h (100 = growth as untreated, 0 = no growth, -100 = all killed)). Conditions: 10 µM unless noted.
Experimental: Cells are grown in 96 well plates and exposed to the test compound for 48 hours. Compounds are tested at a single concentration, which is 10^-5 M for most compounds. The reported endpoint is percent growth (GI% or GIPRCNT), where numbers from 0 - 100% represent growth inhibition, and numbers from -100% - 0 represent cell death. For example, a value of 40 represents 60% growth inhibition. A value of 0 means no net growth occurred over the course of the experiment. A value of -40 indicates 40% of cells at the beginning of the experiment died by the end of the experiment. A value of -100 means all cells are dead at the end of the experiment.
NCI-60 Human Tumor Cell Lines Screen was performed using the standard one-dose NCI protocol, which is described in more detail at https://dtp.cancer.gov/discovery_development/nci-60/default.htm.
Compounds with GIPRCNT values below 10 were considered active. Activity score was based on GIPRCNT using the following formula: […]
Score is 0 for GIPRCNT values of 100 or above, 50 for GIPRCNT values of 0, and 100 for GIPRCNT values of -100.

Row | SMILES | growth
1 | CCCCCn1c(=N)n(CC(O)COc2cccc(C)c2)c2ccccc21 (stereo not given) | 87.2% (inactive)
2 | O=C1/C(=C/c2ccc(F)cc2)CN(Cc2cn(CCNc3ccnc4cc(Cl)ccc34)nn2)C/C1=C\c1ccc(F)cc1 | -53.4% (active)
3 | Cc1cc(Cl)c2c(Cl)ccc(Cl)c2n1 | 114% (inactive)
4 | OC[C@@H](O)[C@@H](O)CO | 111% (inactive)
5 | CCOC(=O)c1cn2c3c(cc(F)cc3c1=O)C(CC)c1ccccc1C2 (stereo not given) | 105% (inactive)
6 | O=[N+]([O-])c1cc2c(cc1Br)-c1ccccc1C2 | 84.6% (inactive)
7 | COc1ncc(F)c(OC)n1 | 110% (inactive)
8 | CCOC(=O)n1cc(C2=C(c3cn(C)c4ccccc34)COC2=O)c2ccccc21 | -31.2% (active)
9 | Nc1ccccc1-c1n[nH]c(=O)[nH]c1=O | 137% (inactive)
10 | COc1nc2c(cc1S(=O)(=O)c1ccccc1)CCc1c-2cnn1-c1cccc(Cl)c1 | 103% (inactive)
11 | COc1cccc(C2C3=C(COC3=O)N(CCO)c3cc4c(cc32)CCC4)c1 (stereo not given) | -78.5% (active)
12 | NC(=O)c1nc2c([nH]c1=O)CCCC2 | 101% (inactive)
13 | COc1ccc(CSc2nc3cc(OC)c(OC)cc3c(=O)n2-c2ccc(Cl)cc2)cc1 | 104% (inactive)
14 | CCOC(=O)c1sc(NC(=O)CN2CCC(Cc3ccccc3)CC2)nc1C | 97.1% (inactive)
15 | CC(C)(C)[Si](C)(C)OC1[C@@H](CNC(=O)NC(=O)CCl)O[C@@H](n2cnc3c(N)ncnc32)[C@H]1O[Si](C)(C)C(C)(C)C (stereo not given in full) | -16.8% (active)
16 | Cc1oc2c(c1C(=O)N1CC[C@@H](N)C1)C(=O)c1c(c(O)c3ccccc3c1O)C2=O | 13.1% (inactive)
17 | Clc1ccccc1Nc1ccc2nnc(-c3ccncc3)n2n1 | 106% (inactive)
18 | O=C(Nc1ccc(F)cc1)c1ccc(C(=O)Nc2ccc(F)cc2)cc1 | 114% (inactive)
19 | CCSc1nnc2c3cc(Br)ccc3n(C)c2n1 | 102% (inactive)
20 | CC(=O)Nc1ccccc1-c1n[nH]c(=O)[nH]c1=O | 115% (inactive)

Row | SMILES | growth
21 | COc1cc2nc(SCc3cc(OC)c(OC)c(OC)c3)n(-c3ccccc3OC)c(=O)c2cc1OC | 118% (inactive)
22 | CCOC(=O)c1cc2c(n(C)c1=O)-c1cnn(-c3ccc(OC)cc3)c1CC2 | 109% (inactive)
23 | O=S(=O)(/N=C1C=C/C(=N\S(=O)(=O)c2ccccc2)c2ccccc2\1)c1ccccc1 | 111% (inactive)
24 | CN1CCN(C)c2cncc(Br)c2C1=O | 108% (inactive)
25 | c1ccc(-c2nc(N3CCOCC3)c3c4c(sc3n2)CCCCCC4)nc1 | 68.5% (inactive)
26 | COc1cc(C2=NN(c3ccc(S(N)(=O)=O)cc3)C(c3ccc(Cl)cc3)C2)cc(OC)c1OC (stereo not given) | 48.5% (inactive)
27 | Oc1ccc(Cl)cc1CNc1nc2ccccc2[nH]1 | 65.1% (inactive)
28 | COc1ccc(-n2ncc3c2ccc2cc(S(=O)(=O)c4ccccc4)c(=O)n(C)c23)cc1 | 108% (inactive)
29 | CC1SC(c2ccc(Cl)cc2)N(CCc2cccs2)C1=O (stereo not given) | -60.5% (active)
30 | N#CCCN1CCN(CCC#N)C1=S | 105% (inactive)
31 | Cc1cc(O)cc2c1[C@H]1CC[C@]3(C)[C@@H](O)CC[C@H]3[C@@H]1C=C2 | 108% (inactive)
32 | O=C(O)CCN1CCN(c2cccc(Cl)c2)CC1 | 111% (inactive)
33 | O=C1C(Cl)=C(NCCCN2CCOCC2)C(=O)c2ccccc21 | 86.9% (inactive)
34 | c1ccc2cc(Cn3c(-c4ccc5ccccc5c4)[n+](Cc4ccc5ccccc5c4)c4ccccc43)ccc2c1 | -69.5% (active)
35 | O=C(COc1ccc(/C=C2\CSc3ccccc3C2=O)cc1)c1ccc(Cl)cc1 | 103% (inactive)
36 | Cc1nc2cc(Nc3nc(N4CCCCC4)nc(N4CCOCC4)n3)ccc2n1Cc1ccccc1 | 41% (inactive)
37 | O=c1c2c(=NCCN3CCCC3)cc3c(=O)n(CCCN4CCOCC4)c(=O)c4ccc(c(O)n1CCCN1CCOCC1)c2c4-3 | -55.8% (active)
38 | COc1cc(-c2nc3ccccc3o2)cc(CN2CCN(c3ccccc3)CC2)c1O | 117% (inactive)
39 | COc1ccc(/C=C(\C#N)c2ccc(OC)cc2)cc1 | 78.7% (inactive)
40 | Cc1nc2cc(Nc3nc(NCCN)nc(Nc4ccc(F)cc4)n3)ccc2n1Cc1ccccc1 | 82% (inactive)
